The whole screen tested about 5,500 compounds, of which about 2,000 (36%) were called active. Inconclusive results (about 18%) are left out. Rule as the data show it: active = normalized growth mostly below about 0.91 (no sharp cut-off); inconclusive = no clear call, values can overlap the other calls; inactive = mostly above about 0.92. This is one part of the list.
Assay: chemical genetic growth profiling, strain panel (AID 1159580);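 also: tested at 20 µM; growth read once vehicle control cultures reached saturation at 30 °C; 1 = growth at the plate median or of vehicle wells; lower values mean less growth of the strain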
Conditions: growth OD

Measured: normalized growth

O=C(/C=C/c1ccccc1)c1c(O)cc(O)cc1O
inactive: S. cerevisiae deletion strains, locus YAL013W, strain DEP1, hits give low values 1.01 | S. cerevisiae deletion strains, locus YBR021W, strain FUR4, hits give low values 0.995 | S. cerevisiae deletion strains, locus YBR229C, strain ROT2, hits give low values 1.01 | S. cerevisiae deletion strains, locus YCL029C, strain bik1, hits give low values 1 | S. cerevisiae deletion strains, locus YDL035C, strain GPR1, hits give low values 1.02 | S. cerevisiae deletion strains, locus YDL074C, strain BRE1, hits give low values 1.02 | S. cerevisiae deletion strains, locus YDL101C, strain DUN1, hits give low values 1.01 | S. cerevisiae deletion strains, locus YDL134C, strain PPH21, hits give low values 1.02 | S. cerevisiae deletion strains, locus YDL185W, strain tfp1, hits give low values 1.01 | S. cerevisiae deletion strains, locus YDL192W, strain arf1, hits give low values 1 | S. cerevisiae deletion strains, locus YDR101C, strain arx1, hits give low values 0.999 | S. cerevisiae deletion strains, locus YDR150W, strain NUM1, hits give low values 1.02 | S. cerevisiae deletion strains, locus YDR162C, strain NBP2, hits give low values 1.04 | S. cerevisiae deletion strains, locus YDR318W, strain mcm21, hits give low values 0.995 | S. cerevisiae deletion strains, locus YDR388W, hits give low values 0.997 | S. cerevisiae deletion strains, locus YDR502C, strain sam2, hits give low values 1 | S. cerevisiae deletion strains, locus YEL061C, strain CIN8, hits give low values 1.01 | S. cerevisiae deletion strains, locus YER110C, hits give low values 1.01 | S. cerevisiae deletion strains, locus YER155C, strain BEM2, hits give low values 1.01 | S. cerevisiae deletion strains, locus YER167W, strain BCK2, hits give low values 1.01 | S. cerevisiae deletion strains, locus YGL078C, strain dbp3, hits give low values 1 | S. cerevisiae deletion strains, locus YGL086W, strain mad1, hits give low values 1 | S. cerevisiae deletion strains, locus YGL248W, strain PDE1, hits give low values 1.01 | S. cerevisiae deletion strains, locus YGR078C, strain PAC10, hits give low values 1.03 | S. cerevisiae deletion strains, locus YGR135W, strain pre9, hits give low values 1 | S. cerevisiae deletion strains, locus YGR229C, strain SMI1, hits give low values 1.02 | S. cerevisiae deletion strains, locus YGR252W, strain gcn5, hits give low values 0.972 | S. cerevisiae deletion strains, locus YHR030C, strain SLT2, hits give low values 1.01 | S. cerevisiae deletion strains, locus YHR079C, strain IRE1 (second series), hits give low values 0.994 | S. cerevisiae deletion strains, locus YHR094C, strain hxt1, hits give low values 1 | S. cerevisiae deletion strains, locus YHR129C, strain ARP1, hits give low values 1.01 | S. cerevisiae deletion strains, locus YHR200W, strain rpn10, hits give low values 1 | S. cerevisiae deletion strains, locus YIL066C, strain RNR3, hits give low values 1.02 | S. cerevisiae deletion strains, locus YIL073C, strain SPO22, hits give low values 1.04 | S. cerevisiae deletion strains, locus YIL125W, strain kgd1, hits give low values 1 | S. cerevisiae deletion strains, locus YIR030C, strain dcg1, hits give low values 0.999 | S. cerevisiae deletion strains, locus YJL095W, strain BCK1, hits give low values 1.01 | S. cerevisiae deletion strains, locus YJL134W, strain LCB3, hits give low values 1.01 | S. cerevisiae deletion strains, locus YJL168C, strain set2, hits give low values 0.993 | S. cerevisiae deletion strains, locus YJL187C, strain SWE1 (second series), hits give low values 1.01 | S. cerevisiae deletion strains, locus YJR043C, strain POL32, hits give low values 0.998 | S. cerevisiae deletion strains, locus YJR075W, strain HOC1, hits give low values 1.01 | S. cerevisiae deletion strains, locus YKL009W, strain mrt4, hits give low values 1.01 | S. cerevisiae deletion strains, locus YKL068W, hits give low values 1 | S. cerevisiae deletion strains, locus YKL085W, strain MDH1 (second series), hits give low values 1 | S. cerevisiae deletion strains, locus YKL085W, strain MDH1, hits give low values 1 | S. cerevisiae deletion strains, locus YKL190W, strain CNB1, hits give low values 1.01 | S. cerevisiae deletion strains, locus YKR001C, strain vps1, hits give low values 1.01 | S. cerevisiae deletion strains, locus YLR039C, strain RIC1, hits give low values 1.04 | S. cerevisiae deletion strains, locus YLR058C, strain SHM2, hits give low values 1.01 | S. cerevisiae deletion strains, locus YLR102C, strain apc9, hits give low values 0.998 | S. cerevisiae deletion strains, locus YLR262C, strain YPT6, hits give low values 1.06 | S. cerevisiae deletion strains, locus YLR268W, strain sec22, hits give low values 0.989 | S. cerevisiae deletion strains, locus YLR330W, strain CHS5, hits give low values 1.01 | S. cerevisiae deletion strains, locus YLR342W, strain FKS1 (second series), hits give low values 1 | S. cerevisiae deletion strains, locus YLR371W, strain rom2, hits give low values 0.997 | S. cerevisiae deletion strains, locus YLR418C, strain cdc73, hits give low values 0.992 | S. cerevisiae deletion strains, locus YML016C, strain PPZ1, hits give low values 1.01 | S. cerevisiae deletion strains, locus YML032C, strain rad52, hits give low values 1 | S. cerevisiae deletion strains, locus YML124C, strain tub3, hits give low values 1.01 | S. cerevisiae deletion strains, locus YMR078C, strain ctf18, hits give low values 1 | S. cerevisiae deletion strains, locus YMR223W, strain ubp8, hits give low values 0.995 | S. cerevisiae deletion strains, locus YMR263W, strain SAP30, hits give low values 1.02 | S. cerevisiae deletion strains, locus YMR307W, strain GAS1, hits give low values 0.915 | S. cerevisiae deletion strains, locus YNL067W, strain RPL9B, hits give low values 1.01 | S. cerevisiae deletion strains, locus YNL128W, strain TEP1, hits give low values 1.02 | S. cerevisiae deletion strains, locus YNL153C, strain GIM3, hits give low values 1.03 | S. cerevisiae deletion strains, locus YNL233W, strain BNI4, hits give low values 1.02 | S. cerevisiae deletion strains, locus YNL250W, strain rad50, hits give low values 1.01 | S. cerevisiae deletion strains, locus YNL271C, strain bni1, hits give low values 1 | S. cerevisiae deletion strains, locus YNL298W, strain CLA4, hits give low values 1.01 | S. cerevisiae deletion strains, locus YNL307C, strain MCK1, hits give low values 1.01 | S. cerevisiae deletion strains, locus YNL322C, strain KRE1, hits give low values 1.01 | S. cerevisiae deletion strains, locus YNR052C, strain pop2, hits give low values 0.998 | S. cerevisiae deletion strains, locus YOL006C, strain TOP1, hits give low values 1.05 | S. cerevisiae deletion strains, locus YOL012C, strain htz1 0.787 | S. cerevisiae deletion strains, locus YOL147C, strain pex11, hits give low values 1.01 | S. cerevisiae deletion strains, locus YOR061W, strain CKA2, hits give low values 1.01 | S. cerevisiae deletion strains, locus YOR069W, strain VPS5, hits give low values 1.01 | S. cerevisiae deletion strains, locus YOR136W, strain idh2, hits give low values 0.995 | S. cerevisiae deletion strains, locus YOR144C, strain elg1, hits give low values 1 | S. cerevisiae deletion strains, locus YOR184W, strain ser1, hits give low values 1.01 | S. cerevisiae deletion strains, locus YOR316C, strain cot1, hits give low values 0.996 | S. cerevisiae deletion strains, locus YPL055C, strain LGE1, hits give low values 1.05 | S. cerevisiae deletion strains, locus YPL241C, strain CIN2, hits give low values 1.01 | S. cerevisiae deletion strains, locus YPR119W, strain clb2, hits give low values 0.997 | S. cerevisiae deletion strains, locus YPR141C, strain kar3, hits give low values 1.01 | S. cerevisiae deletion strains, locus YPR163C, strain tif3, hits give low values 1 | S. cerevisiae deletion strains, locus YPR167C, strain met16, hits give low values 0.998 | S. cerevisiae deletion strains, strain wtn01, hits give low values 1.01 | S. cerevisiae strains, strain wild type, hits give low values 1.01
